Source: PubChem BioAssay (National Center for Advancing Translational Sciences (NCATS))
D3 ag = agonists of human D3 dopamine receptor | P35462 | D3R DiscoveRx beta-arrestin cells, luminescence, 90 min | max activation, % | 0.58% of 410,000 active; in the data active means max activation above about 30%
Target sequence (P35462 whole entry, looked up): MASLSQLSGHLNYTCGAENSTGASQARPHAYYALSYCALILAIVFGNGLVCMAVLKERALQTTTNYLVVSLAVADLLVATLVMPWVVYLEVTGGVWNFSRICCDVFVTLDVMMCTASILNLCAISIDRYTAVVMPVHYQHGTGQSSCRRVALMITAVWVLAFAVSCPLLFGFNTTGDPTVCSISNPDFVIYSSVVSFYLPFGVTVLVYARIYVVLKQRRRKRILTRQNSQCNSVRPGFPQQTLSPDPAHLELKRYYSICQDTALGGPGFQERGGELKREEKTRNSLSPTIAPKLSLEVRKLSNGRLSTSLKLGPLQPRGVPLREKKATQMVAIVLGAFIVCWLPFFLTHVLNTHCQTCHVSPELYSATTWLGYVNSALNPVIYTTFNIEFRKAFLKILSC
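Agonist mode: compounds and dopamine controls were applied to plated cells for 90 min at 37 degrees C after an overnight attachment at 1500 cells/well. Luminescent read-out followed 30 - 60 minutes at room temperature with DiscoveRx detection reagent.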
D1 PAM = enhances dopamine response at the human D1 receptor. P21728. HEK293 TREx D1 cells, calcium flux, dopamine EC20 potentiation. potentiation, % at 10 µM. 0.036% of 360,000 active. AID 504651; in the data active means potentiation above about 30%
ERG-DNA inh = inhibitors of human ERG Ets domain-DNA interaction; Potency, µM (doses to about 76.9 µM), actives largely listed as inhibitors; 0.028% of 370,000 active; fluorescence polarization, His-ERG Ets domain / labelled DNA; active means well fitted inhibition curve with a large enough effect in the polarisation, with a control signal flat; inconclusive means small, poorly fitted or top-dose-only effect, or effect the other way, or a change in a side signal; inactive means no such curve, though single readings can be large or run the other way; the % refers to the polarisation;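 further: polarization taken with two DNA probes labelled with fluorescein and Texas red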
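His-tagged ERG Ets domain (1 uM in the protein solution; 300mM KCl, 50mM Tris-HCl, 1mM EDTA, 1mM DTT, pH 7.5) received compound, then a probe mix of 5 nM fluorescein-DNA and 100nM Texas-615-DNA. Fluorescence polarization was read for both dyes.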
D1 ag = activates the human D1 dopamine receptor | AID 504660 | 1% of 360,000 active | P21728 | HEK293 T-REx D1 cells, calcium flux, agonist mode | activation, % at 2 µM; in the data active means activation above about 30%
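Agonism was scored from calcium flux recorded over 180 s (1 read/s) after pintool compound addition, following a 10-cycle baseline. Cells were inducible force-coupled HEK293 TREx D1, plated overnight at 30 C and loaded with no-wash calcium dye.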
DRD3 antagonist = D3 dopamine receptor (human) antagonism; D3R cells, DiscoveRx beta-arrestin luminescence, antagonist mode; hits give low values; 2.5% of 360,000 active; P35462; AID 652054; max response, negative = inhibition, %; in the data active means max response below about -50%; inconclusive means no clear call, values can overlap the other calls
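Cells plated overnight at 1500 cells/well, then exposed to library compounds with dopamine controls for 90 minutes at 37 degrees C. DiscoveRx reagent added for 30–60 minutes at room temperature; luminescence read, quantitative HTS format.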
D1 antagonist = human D1 dopamine receptor antagonism; HEK293 TREx D1 cells, calcium flux, dopamine EC80; hits give low values; activity change, negative = inhibition, % at 10 µM; 3.2% of 360,000 active; in the data active means activity change below about -30%
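Inducible Hek293 Trex D1 cells (tetracycline, overnight, 30 C). Calcium dye 30–90 min RT. Antagonist mode: EC80 dopamine added after 180 s compound read.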
Hits are given with their value; 0 = inactive; ? = inconclusive; - = no result given; ! = repeats disagree. An excerpt weighted towards active compounds, which were near 6.1% of everything screened.

SMILES	D3 ag	D1 PAM	ERG-DNA inh	D1 ag	DRD3 antagonist	D1 antagonist
CCn1nc(-c2ccccc2)c(-c2ccccc2)c(C(=O)Nc2ccccc2C(N)=O)c1=O	0	0	0	0	-	-42
CN(C)c1ccc(NC(=O)CCN2CCN(c3ccccn3)CC2)cc1	95	0	0	0	0	0
Cc1cc(NS(=O)(=O)c2ccc(NC(=O)c3c(F)c(F)c(F)c(F)c3F)cc2)nc(C)n1	0	0	0	0	0	-49
Cc1cc(-c2ccccc2)nc(SCC(=O)c2cccc([N+](=O)[O-])c2)n1	0	0	0	0	0	0
O=C(COCc1ccccc1)N[C@@H]1c2ccccc2CC[C@@H]1OCc1ccccc1	0	-	0	-	0	-
CCC(=O)N1CCc2cc(Br)cc(S(=O)(=O)N3CCCC(C(=O)NCc4cccc(OC)c4)C3)c21 (stereo unspecified)	0	0	0	0	-	-31
CS(=O)(=O)N(CC(=O)NCC1CCCO1)c1cc(Cl)cc(Cl)c1 (stereo unspecified)	0	0	-	0	-97	-50
O=C(CSCc1c(F)cccc1F)Nc1ccccc1	0	0	0	0	?	-74
COc1ccc(-c2[nH]n(-c3ccc([N+](=O)[O-])cc3)c(=O)c2C=NCc2ccncc2)cc1	0	0	0	0	0	-31.4
Cc1ccc(C)c(S(=O)(=O)Nc2ccc(S(=O)(=O)Nc3onc(C)c3C)cc2)c1	0	0	0	0	-52	0
COc1ccccc1N1CCN(CCN(C(=O)C2CCCCC2)c2ccccn2)CC1	0	0	0	0	-85	0
Clc1ccc(-c2cn3cc(Cl)ccc3n2)cc1	0	0	0	0	0	0
C=CC(=O)Nc1ccc(CN2C(=O)N(c3c(Cl)c(OC)cc(OC)c3Cl)Cc3cnc(NCCCCN(CC)CC)nc32)cc1	0	-	0	-	-65	-
O=C(O/N=C\c1ccc(N2CCCCC2)c([N+](=O)[O-])c1)c1ccc(Cl)cc1Cl	0	0	0	0	0	0
Cc1ccc(N2CC(c3nc4ccccc4n3C)CC2=O)cc1C (stereo unspecified)	0	0	0	0	0	0
O=C(COc1cccc2c1CCN(Cc1ccccc1F)C2=O)N1CCCCC1	0	0	0	0	0	0
COc1ccc2nc(N(CCN(C)C)C(=O)c3ccc4ccccc4c3)sc2c1	0	0	0	0	-63	0
CC(=O)c1cccc(NC(=O)CNC(=O)Cc2cccc3ccccc23)c1	0	-	0	-	0	-
Clc1cc2cccnc2c2ncccc12	0	0	0	0	0	0
CC1CCN(C2(O)C(=O)Nc3ccc(Cl)cc32)CC1 (stereo unspecified)	0	0	0	0	0	0
O=C(Cc1ccccc1)N/N=C/c1cc2c(cc1Cl)OCO2	0	0	0	0	0	-40
Cc1ccc(SCC(=O)OCC(=O)NC(C)c2ccc(Br)cc2)cc1 (stereo unspecified)	0	0	0	0	0	0
CC1CC(C)CN(S(=O)(=O)c2ccc(C(=O)Nc3nnc(-c4cccs4)o3)cc2)C1 (stereo unspecified)	0	0	0	0	0	0
COc1ccc(NC(=S)Nc2ccc3nsnc3c2)cc1	0	0	0	0	-61	0
NCCCCCC(=O)N/N=C/c1coc2ccccc2c1=O	0	0	0	0	0	0
SMILES	D3 ag	D1 PAM	ERG-DNA inh	D1 ag	DRD3 antagonist	D1 antagonist
Cc1cccc(NC(=O)Cn2c(C)c(C#N)c3ccccc32)c1C	0	0	0	0	0	0
Cc1ccc(CNC(=O)C2CCN(C(=O)c3cccc(Cl)c3)CC2)cc1	0	0	0	0	0	-57.2
COc1cccc(NS(=O)(=O)c2c(C)nc3sccn3c2=O)c1	0	0	0	0	0	-43
C=CCN=c1scc(-c2ccco2)n1/N=C/c1ccc(O)c(O)c1O	184	0	0	0	0	0
COC(=O)c1cnn(-c2nc(OC)cc(OC)n2)c1C	0	0	0	0	0	0
COc1ccc(NS(=O)(=O)c2cc(NC(=O)c3ccc(=O)[nH]c3)ccc2N2CCCC2)cc1	0	0	0	0	0	0
CCC(=O)c1ccc(OCC(O)CN2CCN(C(c3ccccc3)c3ccccc3)CC2)cc1 (stereo unspecified)	0	0	0	0	-88	0
Cc1c(NC(=O)CSc2nc3ccc(Cl)cc3[nH]2)c(=O)n(-c2ccccc2)n1C	0	0	0	0	0	-
CCCc1cc(=O)n2[nH]c(NCc3c(Cl)cccc3Cl)nc2n1	0	0	0	0	0	0
COc1cccc(NC(=O)c2ccc(-c3nc(COc4ccc(C)cc4)c(C)o3)cc2)c1	0	0	0	0	-	0
O=C(O)c1nn(Cc2ncc(-c3cccc(Cl)c3)o2)c(=O)c2ccccc12	33	0	0	0	0	0
Cc1ccc(P(=O)(c2ccc(C)cc2)[C@@H](NC(c2ccccc2)c2ccccc2)c2ccccc2)cc1	0	-	-	-	-109	-
Cn1cc(CN2CCC(C(=O)Nc3cccc(-c4cccc(F)c4)c3)CC2)cn1	0	0	0	0	0	0
CCC(CC)C(=O)Nc1cccc(C(=O)N2CCOCC2)c1	0	0	0	0	0	-32
CCOc1ccc(C2=CC(c3cc(Br)ccc3F)n3ncnc3N2)cc1Cl (stereo unspecified)	0	0	0	0	-	-86
O=C(NCc1ccccc1)c1ccc2c(c1)CCN2S(=O)(=O)c1ccc(Cl)cc1	0	0	0	0	-	0
CCN(CC)CCN1C(=O)C(=O)/C(=C(/O)c2ccc3c(c2)CC(C)O3)C1c1ccc(OC)cc1 (stereo unspecified)	0	0	0	0	0	-30
CCCNC(=O)CSc1nccn1Cc1ccc(OC)cc1	0	0	0	0	0	0
COc1cc(NC(=S)Nc2cccnc2)cc(OC)c1	0	0	0	0	0	0
CCOC(=O)N1CCC(Nc2c(NCCCN3CCN(C4CCCCC4)CC3)c(=O)c2=O)CC1	0	0	0	0	?	-42.9
CCc1nnc(NC(=O)c2ccc(S(=O)(=O)NCC(C)C)cc2)s1	0	0	-	0	0	0
C#CCOCCOCCOCCNc1nc(N2CCN(C(=O)C([C@@H](C)CC)n3cc(C(N)Cc4ccc(O)cc4)nn3)CC2)nc(N2CCN(C(=O)[C@H](CCC(=O)O)n3cc(C(N)CO)nn3)CC2)n1 (stereo partly specified)	0	0	0	0	0	0
COc1cc(/C=C(\C#N)c2nc3ccccc3[nH]2)cc(OC)c1O	0	0	0	109	0	0
CCCn1c(Nc2nc3ccccc3n2C)nc2ccccc21	0	0	0	0	-102	0
Cc1n[nH]c(C)c1S(=O)(=O)N1CCCC(C(=O)NCc2cccs2)C1 (stereo unspecified)	0	0	0	0	0	0
O=C(c1ccco1)N1CCN(CCCCN2C(=O)c3ccccc3C2=O)CC1	57	0	-	0	0	0
COc1ccc(Cn2ccc3nc(C)c(C(=O)N4CCN(c5ccccc5OC)CC4)cc3c2=O)cc1	0	0	0	0	-	-33
C=CCOc1cccc(C2C(C(=O)c3cccs3)=C(O)C(=O)N2Cc2cccnc2)c1 (stereo unspecified)	0	0	0	0	0	0
